Screens from PubChem BioAssay.
In the library only some 2.9% were active in any assay of this set; here they are far more common.
SNCA viab count: reduces viability of HEK-293 SNCA reporter cells | 150,000 tested, 0.12% active | Potency, µM (series often up to 57.1 µM), for inactives: at the top dose activity change, negative = cytotoxicity, actives largely listed as cytotoxic | HEK-293-SNCA-luc viability, GF-AFC fluorescence, 24 h;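 further: potency means the concentration at half of the fitted maximal effect; 0% = DMSO-treated cells and -100% = medium-only wells without cells; nearly all actives have a fitted effect of over 30% in size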
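HEK-293-SNCA-luc cells (1500/well) plated 24 h, then exposed 24 h to a dilution series; GF-AFC added 30 min at 37C, fluorescence 405/540 nm; normalised to medium-only and DMSO wells, Hill fit.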
SNCA expr inhib: inhibitors of alpha-synuclein (SNCA) gene expression; 140,000 tested, 0.17% active; HEK-293 SNCA-luciferase knock-in, luminescence, 24 h; Potency, µM (series often up to 57.2 µM), for inactives: at the top dose activity change, negative = inhibition, usual class: inhibitors;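 further: potency means the concentration at half of the fitted maximal effect; plate controls were DMSO cells for no effect and cell-free wells for full effect; nearly all actives have a fitted effect of over 45% in size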
IP6K1 inhibitor: blocks human inositol hexakisphosphate kinase 1; Q92551; IP6K1 kinase, ADP-Glo luminescence, 2 h; hits give low values; activity change, % (series mostly up to about 58 µM); 140,000 tested, 0.81% active; in the data active means activity change below about -25%; further: on the % scale 0 is the no-effect control and ±100 the full control effect
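ADP-Glo luminescence measures ADP made by human IP6K1 during a 2 h RT reaction with ATP/IP6 (mix at 1.3 mM/130 uM); top library doses 57.5 and 19.1 uM final.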
KDM5B inh: blocks human KDM5B histone demethylase activity; Q9UGL1; KDM5B demethylase, FDH-coupled NADH fluorescence (FDH is formaldehyde dehydrogenase); Potency, µM (titrated, usually from 57.7 µM), most hits filed as inhibitors; 220,000 tested, 2.6% active; AID 1347165; further: potency means the concentration at half of the fitted maximal effect; 0% is about no effect; nearly all actives have a fitted effect of over 70% in size
Target sequence (Q9UGL1 whole entry, looked up): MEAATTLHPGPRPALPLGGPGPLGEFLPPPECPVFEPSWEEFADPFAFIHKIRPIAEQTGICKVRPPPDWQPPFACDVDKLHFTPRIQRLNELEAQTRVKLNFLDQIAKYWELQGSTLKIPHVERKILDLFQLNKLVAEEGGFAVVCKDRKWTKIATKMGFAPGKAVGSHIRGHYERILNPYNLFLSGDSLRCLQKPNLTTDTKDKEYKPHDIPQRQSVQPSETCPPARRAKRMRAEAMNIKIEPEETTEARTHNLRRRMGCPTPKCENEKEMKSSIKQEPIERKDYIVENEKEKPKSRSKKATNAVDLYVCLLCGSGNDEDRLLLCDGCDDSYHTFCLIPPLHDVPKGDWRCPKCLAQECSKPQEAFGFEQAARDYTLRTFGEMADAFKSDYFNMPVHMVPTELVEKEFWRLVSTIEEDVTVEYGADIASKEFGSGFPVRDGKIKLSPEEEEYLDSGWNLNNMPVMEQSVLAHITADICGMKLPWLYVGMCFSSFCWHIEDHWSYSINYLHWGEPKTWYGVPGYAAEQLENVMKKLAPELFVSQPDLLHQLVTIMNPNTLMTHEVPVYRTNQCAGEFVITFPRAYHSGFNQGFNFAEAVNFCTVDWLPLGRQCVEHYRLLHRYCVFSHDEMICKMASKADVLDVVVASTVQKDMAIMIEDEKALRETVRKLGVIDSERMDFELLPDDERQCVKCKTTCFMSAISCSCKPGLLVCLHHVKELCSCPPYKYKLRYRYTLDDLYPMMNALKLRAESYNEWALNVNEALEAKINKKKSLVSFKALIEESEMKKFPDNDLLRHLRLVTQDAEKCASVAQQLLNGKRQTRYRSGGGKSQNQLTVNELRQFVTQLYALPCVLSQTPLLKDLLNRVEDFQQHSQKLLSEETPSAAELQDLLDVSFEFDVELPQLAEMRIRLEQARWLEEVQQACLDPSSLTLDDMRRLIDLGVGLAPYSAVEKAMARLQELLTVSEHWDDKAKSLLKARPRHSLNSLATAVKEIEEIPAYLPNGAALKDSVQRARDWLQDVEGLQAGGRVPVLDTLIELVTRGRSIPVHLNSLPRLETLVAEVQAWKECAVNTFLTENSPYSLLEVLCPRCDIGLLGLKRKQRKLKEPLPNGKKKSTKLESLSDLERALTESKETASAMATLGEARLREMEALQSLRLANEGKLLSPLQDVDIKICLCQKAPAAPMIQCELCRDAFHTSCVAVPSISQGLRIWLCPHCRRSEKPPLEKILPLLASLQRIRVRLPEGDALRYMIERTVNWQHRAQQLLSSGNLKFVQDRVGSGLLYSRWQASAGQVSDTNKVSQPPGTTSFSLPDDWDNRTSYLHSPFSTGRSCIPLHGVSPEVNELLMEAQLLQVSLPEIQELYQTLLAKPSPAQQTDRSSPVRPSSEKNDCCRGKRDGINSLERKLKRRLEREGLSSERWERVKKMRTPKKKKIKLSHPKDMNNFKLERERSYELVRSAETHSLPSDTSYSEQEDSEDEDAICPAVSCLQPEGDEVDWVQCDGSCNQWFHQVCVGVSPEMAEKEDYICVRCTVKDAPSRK
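Here, H3K4me3 peptide (12.5 µM in substrate mix) is demethylated by KDM5BΔAP, 200 nM final, after 10 min compound exposure. Formaldehyde product is coupled through FDH (0.25 U/mL in mix) to NADH fluorescence; 30-min ΔRFU feeds dose-response curves.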
An asterisk follows results filed as active; i = inactive; ? = inconclusive; · = no result shown; ! = not active in a repeat; [ ] = remark or other dose. Unless noted, the call rests on the fitted dose curve; in most records, active means well fitted curve in the direction sought with a large enough effect; inconclusive means small, poorly fitted or top-dose-only effect, or another doubt; inactive means no such curve, though single readings can be large; an effect the other way counts as inactive or inconclusive.

SMILES	SNCA viab count	SNCA expr inhib	IP6K1 inhibitor	KDM5B inh
N#Cc1ccc(CN2CCC3(CC2)CC(=O)c2ccccc2O3)cc1	-17%[87.6 µM]	-24%[87.6 µM]	-4	32µM*
Cc1cccc(CN2C(=O)c3ccccc3Sc3ccc(C(=O)NCc4ccco4)cc32)c1	-11%	17%	5	i
CCC(C)NC(=O)c1[nH]c2cc(C)ccc2c1Sc1ccc(Cl)cc1 (centres undefined)	7%	16%	1	i
COc1ccc(S(=O)(=O)N2CCc3c(C(=O)NCCc4cccs4)cccc32)cc1	-23%	7%	4	i
COc1ccc(-c2nccc3c(=O)cc(N4CCOCC4)oc23)cc1OC	-8%[87.6 µM]	15%[87.6 µM]	-4	i
CCOc1ccc(-c2cc3c(=O)n(CCNC(=O)c4ccoc4)ccn3n2)cc1	-1%	79%	-5	22µM*
Cc1ccc(-c2ccc3nnc(CNC(=O)Cc4ccc(F)cc4)n3n2)cc1C	5%	-18%	-12	?
Cn1ccc(C(=O)NCc2nnc3n2C(C(=O)NCC2CC2)CC3)n1 (centres undefined)	-2%	59%	18	100µM*
O=C(c1noc(-c2ccc(F)cc2)n1)N1CCN(c2ccccc2F)CC1	1%	?	1	32µM*
COc1ncccc1-c1cc2[nH]ccc2c(C(=O)NCc2c(C)cc(C)[nH]c2=O)n1	?	-4%[87.6 µM]	-2	i
CCn1cnnc1CC1CCCNC1 (centres undefined)	7%	7%	11	?
O=C(c1cc(F)cc(F)c1)N1CCC(Oc2ncccc2C(=O)N2CCCCC2)C1 (centres undefined)	-4%	-22%	0	i
COCCNC(=O)c1ccc2c(c1)N(C)C(CC(=O)N1CCNC(=O)C1)CO2 (centres undefined)	13%	-15%	12	28µM*
COc1cc(F)ccc1-c1nc(N2CCOCC2)cc2c1CN(CC(F)(F)F)C2=O	9%[87.6 µM]	-23%[87.6 µM]	8	32µM*
COc1ccc(Cl)cc1-c1ccc2c(c1)C(=O)N1CCN(C(=O)C3CC3)C[C@@H]1C(=O)N2	-5%[87.6 µM]	10%[87.6 µM]	-11	?
CC1=C(CO)C(=O)O[C@@H]([C@@H](C)[C@H]2CC[C@H]3[C@@H]4C[C@H]5O[C@]56[C@@H](O)C=CC(=O)[C@]6(C)[C@@H]4CC[C@]23C)C1	6.8µM*	3µM*	·	·
O=C(Cc1cccs1)NCc1nnc2ccc(-c3ccccc3)nn12	9%	3%	32	i
CCN1/C(=C/C=C2/SC(=Nc3cccc4ncccc34)N(C)C2=O)Sc2ccccc21	·	·	·	i
CC(C)CNC(=O)c1ccc(N2CC3CC(C2)[C@H]2CCCC(=O)N2C3)nc1 (some centres undefined)	-3%	-2%	32	?
CCCCOc1cccc(C(=O)Nc2cc(NC(=O)c3ccco3)ccc2OC)c1	-18%	?	-1	?
N#Cc1cccc(-c2cn3c(n2)N(C(=O)C2CCC2)CCC3)c1	-6%	40%	12	22µM*
OCc1ccc(-c2ccc3nnc(-c4ccccn4)n3n2)cc1	7%[87.6 µM]	6%[87.6 µM]	-12	32µM*
Cc1cccc(NC(=O)c2cc3n(n2)CC(c2ccc4c(c2)OCO4)OC3)c1 (centres undefined)	6%	-9%	-8	?
Cc1ccc(CN(C)C(=O)c2n[nH]c(=O)c3ccccc23)o1	·	·	·	i
Cc1ccc(Oc2ccc(-c3ccc(Oc4ccc(C)c(C)c4)cc3)cc2)cc1C	·	·	·	i
SMILES	SNCA viab count	SNCA expr inhib	IP6K1 inhibitor	KDM5B inh
CC(C)CNc1ccc2nnc(-c3ccc(F)cn3)n2n1	3%[87.6 µM]	-1%[87.6 µM]	-7	32µM*
Cc1cc(C)c(CNC(=O)c2nc(-c3cccc(O)c3)cc3c2ccn3C)c(=O)[nH]1	-29%[87.6 µM]	3%[87.6 µM]	14	35µM*
Cc1ccc(-c2nc3nc(C)cc(N4CCN(c5cccc(C)c5C)CC4)n3n2)cc1	-4%	1%	14	i
Nc1ccc2ncnc(N3CCCCC3)c2c1	-12%	?	4	28µM*
O=C(CCc1ccccc1)N1CCNc2cnc(Nc3cccc(C(F)(F)F)c3)nc2C1	-7%	-18%	-6	25µM*
O=C(Cc1csc(-c2ccccc2)n1)N[C@H](c1ccccn1)C1CC(O)C1 (some centres undefined)	-1%	-10%	8	25µM*
O=C1c2c(nc(CNCc3cnccn3)n2Cc2ccccc2)NCCN1Cc1cccc(Cl)c1	-18%	19%	-12	25µM*
COCc1nncn1C1CCN(C(=O)c2ccc(Cl)s2)CC1	4%	29%	8	i
COCCCNc1cc(Cl)nc2ccnn12	-1%[87.6 µM]	40%[87.6 µM]	13	i
CCc1cnc(N2CCC(Oc3cnc4c(ccn4CCN[S+](C)(=O)[O-])c3)CC2)nc1	-10%	-21%	-13	28µM*
CNC(=O)C1CCN(Cc2ncc(-c3ccccc3)o2)CC1	·	·	·	i
c1ccc(CN2CCC[C@H]2c2nc(-c3ccnc(N4CCOCC4)c3)no2)nc1	-10%[87.6 µM]	32%[87.6 µM]	-1	28µM*
O=C(c1ccc2cncn2c1)N1CCOCC1	1%[87.6 µM]	-9%[87.6 µM]	-5	?
O=C(C1CCN(c2nccc(Nc3ccccc3Cl)n2)CC1)N1CCN(Cc2ccccc2)CC1	-11%[12.5 µM]	?	-1	·
c1cc2nc(C3CCN(C4CCCCC4)C3)[nH]c2cn1 (centres undefined)	4%[87.6 µM]	-4%[87.6 µM]	1	40µM*!
O=[S+]([O-])(c1ccc(Cl)cc1)c1nnn2c1nc(NCc1ccncc1)c1ccccc12	8%	35%	-2	89µM*
C=CCNc1nc(C(=O)OC(C)C(=O)c2ccc(C)cc2)cs1 (centres undefined)	·	·	·	i
Cc1ccc2c(C(=O)N(C)C)cnn2c1	0%[87.6 µM]	5%[87.6 µM]	0	32µM*
CC(C)c1noc(-c2cccn3c(CNC(=O)C(C)c4ccccc4)nnc23)n1 (centres undefined)	-5%	7%	14	14µM*
COCCOC1CN(C2CCN(C(=O)c3ccc(OC)cc3)CC2)C12CCCCC2 (centres undefined)	-6%	-4%	3	i
O=C(NCc1ccc(Cl)cc1)C1CC(=O)N(c2n[nH]c3cccc(F)c23)C1 (centres undefined)	11%	10%	-14	20µM*
O=[N+]([O-])c1cccc(N/N=C/c2ccc(Br)cc2)c1	·	·	·	i
C[S+](=O)([O-])c1ccc(-c2nc(C(=O)NCc3ccc(F)cc3)n3ccccc23)cc1	2%	-15%	-16	89µM*
Cc1nc(NCc2ccccc2)sc1C(=O)NC1CC1	·	·	·	i
COc1ccc(-c2cc3c(=O)n(CCNC(=O)Cc4ccc(C)cc4)ccn3n2)cc1	-17%	1%	8	20µM*
COCc1ccc2c(c1)c(OC(C)(C)C(=O)NCc1ccncc1)nn2CCC(C)C	-6%[87.6 µM]	?	-7	?
O=C(c1cc(Cl)ccc1F)N1CCCC(n2cc(-c3nc(-c4ccccc4)no3)nn2)C1 (centres undefined)	-29%	22%	0	i
Cc1ccc(C)c(C(=O)NCc2nnc3cc(-c4nc(C(C)C)no4)ccn23)c1	12%	3%	39	14µM*
Cn1c2c(c3cc(F)ccc31)CN(C(=O)Nc1ccc(Cl)cc1)CC2	3%	98%	5	?
O=C(c1cccc2[nH]ccc12)N1CC[C@@H]2COCCN(Cc3cccnc3)[C@@H]2C1	-4%	1%	-1	18µM*
